# Screening data (PubChem)
# TrxR1 substrate = substrates of rat thioredoxin reductase 1. O89049. purified TrxR1 substrate turnover, NADPH consumption readout. Potency, µM (top dose mostly 114 µM), without a hit: top-dose activity change, negative = substrate turnover. 0.01% of 390,000 active. AID 588456; further: potency means the concentration at half of the fitted maximal effect; nearly all actives have a fitted effect of over 50% in size
# Target sequence (O89049 whole entry, looked up): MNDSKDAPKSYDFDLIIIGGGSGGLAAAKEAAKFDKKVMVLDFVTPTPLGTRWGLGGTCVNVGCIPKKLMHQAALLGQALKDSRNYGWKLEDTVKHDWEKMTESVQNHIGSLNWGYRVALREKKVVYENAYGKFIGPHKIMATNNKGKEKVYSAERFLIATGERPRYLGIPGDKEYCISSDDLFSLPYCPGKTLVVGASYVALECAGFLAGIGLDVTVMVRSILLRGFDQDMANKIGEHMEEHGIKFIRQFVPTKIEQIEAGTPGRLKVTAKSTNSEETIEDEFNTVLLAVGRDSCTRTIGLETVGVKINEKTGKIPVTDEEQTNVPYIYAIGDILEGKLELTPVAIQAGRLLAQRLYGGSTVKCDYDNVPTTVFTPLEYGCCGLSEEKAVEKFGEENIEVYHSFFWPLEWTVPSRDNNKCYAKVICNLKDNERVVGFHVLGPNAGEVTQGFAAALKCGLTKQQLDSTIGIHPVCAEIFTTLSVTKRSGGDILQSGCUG
#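 Rat TrxR1, dispensed at 90 nM, was prereduced with 400 uM NADPH (final) for 5 min at ~22 deg C, then incubated with compound 15 min before 400 uM selenite. A first-read NADPH fluorescence drop versus no-compound background flagged substrates.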
# PI4K2A inh = blocks human PI4K2A kinase activity | 0.13% of 420,000 active | activity change, negative = inhibition, % at 76.9 µM | purified PI4K2A, ADP-Glo luminescence, 1 h; active compounds read low; in the data active means activity change below about -50%; inconclusive means mostly about -30% to -49%;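 further: -100% = wells without enzyme as full effect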
#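 ADP-Glo luminescence measured ADP generated by PI4K2A enzyme (4 ug/mL before mixing) with 1.2 mM PI substrate (pre-mix) and 300 microM ATP (pre-mix). Tris pH7.5 buffer with MgCl2, Triton X-100; 1 h reaction at ambient temperature.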
# PKM2 act = increases activity of human pyruvate kinase M2; P14618; purified PKM2, Kinase-Glo ATP luminescence, activation; response scale: 0% is enzyme alone, no compound; Potency, µM (doses to about 57.5 µM), for the others: at the highest dose activation, actives largely listed as activators; 0.34% of 260,000 active; AID 1631; further: potency means the concentration at half of the fitted maximal effect; nearly all actives have a fitted effect of over 55% in size
#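 hPK-M2, >95% pure; 0.1 mM ADP / 0.5 mM PEP final; imidazole pH7.2 buffer w/ 7 mM MgCl2, 50 mM KCl; 1 h RT; Kinase-Glo lum. Intermediate enzyme activity for dual inhibitor/activator qHTS.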
# rTrxR1 inhibitor = inhibitors of rat thioredoxin reductase 1. Potency, µM (highest dose often 114 µM), inactives show at the highest dose activity change, negative = inhibition, actives largely listed as inhibitors. 1% of 390,000 active. recombinant rTrxR1, NADPH fluorescence consumption, selenite substrate. AID 588453; further: potency means the concentration at half of the fitted maximal effect; nearly all actives have a fitted effect of over 65% in size
#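 Rat TrxR1 (90 nM in the dispensed reagent) was pre-reduced with 400 uM NADPH for 5 min at room temperature, then incubated with compound for 15 min. After 400 uM selenite was added, NADPH fluorescence (Ex 340/Em 450 nm) was followed for 8 min.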
# GALK inhibitor = blocks human galactokinase activity; P51570; Purified GALK, Kinase-Glo residual ATP luminescence; Potency, µM (highest dose often 57.5 µM), for inactives: at the highest dose activity change, negative = inhibition, actives largely listed as inhibitors; 0.007% of 270,000 active; AID 1868; further: potency means the concentration at half of the fitted maximal effect
#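 Kinase-Glo Plus luminescence measured ATP left after a 1 h room-temperature reaction. The reaction used 5 nM GALK, 100 uM galactose and 35 uM ATP at pH 8.0 (20 mM HEPES, 5 mM MgCl2, 60 mM NaCl, 1 mM DTT, 0.01% BSA).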
# * hit, by the source's call; u = inconclusive; x = no result given; [ ] = another dose, or the depositor's remark. Shown are actives, neighbours in structure and some others; about 1.2% of the full set was active somewhere. Unless noted, the call rests on the fitted dose curve; in most records, active means well fitted curve in the direction sought with a large enough effect; inconclusive means small, poorly fitted or top-dose-only effect, or another doubt; inactive means no such curve, though single readings can be large; an effect the other way counts as inactive or inconclusive. Unless noted, on the % scale 0 is the no-effect control and ±100 the full control effect.
SMILES,TrxR1 substrate,PI4K2A inh,PKM2 act,rTrxR1 inhibitor,GALK inhibitor
Oc1cccc(-c2c3nc(c(-c4cccc(O)c4)c4ccc([nH]4)c(-c4cccc(O)c4)c4nc(c(-c5cccc(O)c5)c5ccc2[nH]5)CC4)C=C3)c1,x,-23,x,x,x
CNS(=O)(=O)c1cn(CC(=O)Nc2cccc(C(F)(F)F)c2)cc1S(=O)(=O)NC,0%,-1,x,28%,x
O=C1S/C(=C\c2ccc(N3CCOCC3)o2)C(=O)N1c1ccccc1,5%[57.1 µM],-1,7%,4µM*,-1%
COc1ccc(C(=O)c2cc3ccc(O)cc3oc2=O)cc1,-6%,-53*,-33%,-4%,3%
Cc1ccccc1N/N=C/c1sc(=O)n(Cc2cccc(C(=O)O)c2)c1Cl,1%,-6,-3%,50µM*,2%
COc1ccc(C(O)(CCc2ccccc2)CCN2CCCCC2)cc1 (stereo unspecified),7%[57.1 µM],4,5%,8.9µM*,-1%
CCOC(=O)COc1ccc(Br)cc1/C=C/c1[nH]c(=O)[nH]c(=O)c1[N+](=O)[O-],0%,u,21%,u,-11%
Cc1ccc(S(=O)(=O)CC(CN2CCOCC2)N2CCOCC2)cc1 (stereo unspecified),8%[57.1 µM],-3,0%,6%[57.1 µM],-1%
Cc1ccc(/C=C2/C(=O)N(c3ccccc3)C(=S)N2C)o1,-12%,4,u,20µM*,0%
CC1=NN(c2ccc(Cl)c(C(=O)O)c2)C(=O)C1,-5%,-29,3%,28%,0%
Cc1cc(NS(=O)(=O)c2ccc(NC(=S)NC(=O)c3cccnc3)cc2)no1,-2%[57.1 µM],-2,4%,-11%[57.1 µM],7%
O=c1[nH]c(N/N=C/c2cc3c(cc2[N+](=O)[O-])OCO3)nc2ccccc12,3%,0,40µM*,35%,x
CC(C)Oc1ccc(CNC(=O)C2CCCN(S(=O)(=O)c3ccc4c(ccn4C)c3)C2)cc1 (stereo unspecified),-8%[57.1 µM],-12,x,-9%[57.1 µM],x
CC1CCN(C(=O)CSc2nc(-c3ccc(C(C)C)cc3)no2)CC1,-3%[57.1 µM],-1,x,20%[57.1 µM],x
O=C(c1ccccc1)c1cc2ccc(O)cc2oc1=O,-2%[57.1 µM],-87*,-29%,-13%[57.1 µM],12%
Cc1cc(=O)n(C(C)C(=O)N2CCCc3ccccc32)c2c1c(C)nn2-c1ccccc1 (stereo unspecified),-7%[57.1 µM],0,x,3%[57.1 µM],x
Cc1ccc(S(=O)(=O)Nc2ccc(-c3nnc(SCC#N)n3C)cc2)cc1,-5%,-2,20µM*,-15%[57.1 µM],-1%
CCCc1nc2c(=O)n(C)c(=O)nc-2n(C)n1,u,-61*,-1%,-101%,1.8µM*
Cc1cc(C)nc(NN2C(=O)C=CC2=O)n1,12%,-1,x,7.9µM*,-3%
Cc1cc(NC(=O)Nc2nnc(N3CCCCC3)s2)ccc1Br,-4%,0,x,5%,x
Oc1cccc(C2c3[nH]c4ccccc4c3CCN2Cc2ccoc2)c1 (stereo unspecified),6%,-7,0%,40µM*,0%
O=S(=O)(CC1NCCc2ccccc21)NCc1ccc(F)cc1 (stereo unspecified),x,-3,x,x,x
COC(=O)C1=C(C)N=c2s/c(=C3\C(=O)Nc4ccccc43)c(=O)n2C1c1ccccc1 (stereo unspecified),x,x,23%,x,0%
O=C(/C=C/c1ccco1)Nc1ccccc1C(=O)O,-7%[57.1 µM],-19,-14%,14µM*,5%
Oc1c(Br)cc(Br)cc1/C=N/c1nccs1,-6%,-1,x,35µM*,x
SMILES,TrxR1 substrate,PI4K2A inh,PKM2 act,rTrxR1 inhibitor,GALK inhibitor
c1ccc(Cn2nnnc2C(c2ccncc2)N2CCOCC2)cc1 (stereo unspecified),1%,0,-3%,-5%,0%
CCC(=O)N(CCC(c1ccc(C)cc1)c1ccco1)Cc1ccco1 (stereo unspecified),-2%,-7,13%,35µM*,-6%
CCCSc1ccc2nc(-c3ccccc3)cn2c1,4%,-68*,-55%,-14%,10%
COc1ccc(NC(=O)C(Cl)=C(Cl)Cl)cn1,6%[57.1 µM],-3,0%,8%[57.1 µM],1%
CC1=NN(c2ccc(S(=O)(=O)O)cc2Cl)C(=O)C1,-24%[57.1 µM],-61*,-17%,-9%[57.1 µM],2%
O=C(NCc1ccccc1)C1(C(F)(F)F)C/C(=C\Cc2ccccc2)CCCO1 (stereo unspecified),-11%,x,x,-23%,x
CCC(C)S(=O)(=O)c1oc(-c2ccc(F)cc2)nc1S(=O)(=O)c1ccc(F)cc1 (stereo unspecified),12%,50,x,2µM*,x
CC[C@@]1(c2ccccc2OC)C(=O)N(C(=O)OC)N1C(=O)OC,6%[57.1 µM],-1,2%,u,x
c1ccc(-c2nccc(-c3ccco3)n2)nc1,-2%,9,2%,-19%,0%
CN(C)CCN(Cc1ccccc1)S(=O)(=O)c1ccc(-c2ccc(=O)[nH]n2)s1,11%,-6,x,40µM*,-1%
O=C(c1ccncc1)N1CCN(c2cccc(C(F)(F)F)c2)CC1,-6%,3,-2%,-4%,5%
COc1ccc(C2(CNC(=O)/C=C/c3ccco3)CCCC2)cc1OC,5%,-7,9%,3.5µM*,2%
COC(=O)Cn1c(C)nc([N+](=O)[O-])c1Br,9%[57.1 µM],1,-6%,16µM*,8%
Cc1cc(C)cc(NS(=O)(=O)c2ccc3c(c2)CCCN3C(=O)C2CCC2)c1,6%[57.1 µM],2,x,19%[57.1 µM],x
COc1ccccc1NC(=O)CSc1ccc(-c2ccco2)nn1,-7%,0,4%,50µM*,-3%
CCOc1ccc(/C=C/c2nc(C#N)c(NC(C)CC)o2)cc1 (stereo unspecified),11%,7,x,14%,x
CC(=O)C1(C(=O)NC2CCCC2)CC(c2ccccn2)=NO1 (stereo unspecified),x,6,x,x,x
Cc1cc(C(=O)OCC(=O)NC(C)c2ccccc2)c(C)o1 (stereo unspecified),-2%,1,-2%,7%,8%
OCCn1c(CSc2nnc(-c3ccco3)n2-c2ccccc2)nc2ccc(Cl)cc21,6%,3,u,20µM*,-3%
Fc1cccc(Cl)c1CNc1ccc(N2CCCC2)cc1,3%[57.1 µM],-7,12%,4µM*,0%
O=C(OCCF)N1CCN(/[N+]([O-])=N/Oc2ccc([N+](=O)[O-])cc2[N+](=O)[O-])CC1,5%,x,x,7.1µM*,x
CS(=O)(=O)c1ccc(C(=O)OCC(=O)N2CCN(CCC3CCCCC3)CC2)cc1[N+](=O)[O-],x,-6,x,x,x
S=C(NCC1CCCCC1)OC1CCC12CCC(c1ccccc1)CC2 (stereo unspecified),x,1,x,x,x
CCc1ccc(OCC(=O)N(Cc2ccc(C(C)C)cc2)C2CCS(=O)(=O)C2)cc1 (stereo unspecified),-4%,1,x,15%,x
O=C(O)C1Nc2c(C(=O)N3CCOCC3)cccc2C2C=CCC12 (stereo unspecified),-7%,-24,-7%,1.6µM*,2%
COc1ccc(CNc2ccccc2C(=O)NCc2ccccc2)cc1COc1ccc(NC(C)=O)cc1,60%,x,x,16%,x
